In publication PMC7862700, “An all-to-all approach to the identification of sequence-specific readers for epigenetic DNA modifications on cytosine” one finds binding signal data, which are given here for two sequences.

Holding throughout (assay): DAPPL (digital affinity profiling via proximity ligation, sequencing); 10 mM Tris-HCl pH 7.5, 50 mM NaCl, 1 mM DTT, 4% glycerol, room temperature, 30 min; GST-TFs on glutathione beads, 16-mer random dsDNA library, 0.1% formaldehyde crosslink after washing; high values mean tight binding
For one test, the target named is T1, FLI1 (Homo sapiens, UniProt Q01543 1-452).
T1 sequence: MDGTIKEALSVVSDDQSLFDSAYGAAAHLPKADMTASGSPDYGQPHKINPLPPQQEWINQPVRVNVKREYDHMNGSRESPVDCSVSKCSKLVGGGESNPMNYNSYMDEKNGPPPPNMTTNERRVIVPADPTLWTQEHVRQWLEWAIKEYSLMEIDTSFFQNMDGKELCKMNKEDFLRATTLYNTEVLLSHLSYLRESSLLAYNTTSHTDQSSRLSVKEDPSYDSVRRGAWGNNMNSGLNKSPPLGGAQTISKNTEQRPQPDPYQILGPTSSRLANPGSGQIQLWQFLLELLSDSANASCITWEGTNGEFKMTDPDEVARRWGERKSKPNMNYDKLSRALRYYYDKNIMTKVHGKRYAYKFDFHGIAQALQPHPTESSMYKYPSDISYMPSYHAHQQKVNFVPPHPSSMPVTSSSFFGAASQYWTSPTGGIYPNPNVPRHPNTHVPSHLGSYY
To be noted: protein: recombinant; tags: N-terminal GST; dsDNA, one strand shown. Summed up: (§1)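 Beads coated with glutathione captured GST-fused human transcription factors that had been expressed in yeast, and the factors were then given DNA barcodes and pooled with a tag-only sample. The pools were incubated with 200 nmole of a random double-stranded 16-mer DNA library in Tris/NaCl/DTT/glycerol buffer for 30 min at room temperature, washed, crosslinked with 0.1% formaldehyde and proximity-ligated with BsaI/T4 ligase at 37 °C for 1 h. PCR amplification and Illumina NextSeq500 sequencing came last. Binding signal is each hexamer's read frequency for a factor divided by its frequency for the tag-only sample.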

The target in the next test is T2, ELK1 (Homo sapiens, UniProt P19419 1-428).
T2 sequence: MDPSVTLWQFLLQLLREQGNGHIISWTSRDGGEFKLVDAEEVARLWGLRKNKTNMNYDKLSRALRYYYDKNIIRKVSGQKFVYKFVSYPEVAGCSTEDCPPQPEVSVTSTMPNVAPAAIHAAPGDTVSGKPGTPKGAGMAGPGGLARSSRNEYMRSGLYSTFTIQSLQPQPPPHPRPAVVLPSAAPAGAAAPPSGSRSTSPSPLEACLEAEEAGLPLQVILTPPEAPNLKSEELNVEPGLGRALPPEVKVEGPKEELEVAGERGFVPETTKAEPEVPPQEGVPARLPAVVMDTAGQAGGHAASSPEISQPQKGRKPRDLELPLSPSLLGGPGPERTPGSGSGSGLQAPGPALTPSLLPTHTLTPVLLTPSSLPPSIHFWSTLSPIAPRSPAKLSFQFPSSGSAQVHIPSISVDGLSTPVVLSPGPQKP
As to conditions: protein: recombinant; tags: N-terminal GST; dsDNA, one strand shown. Summed up: as §1

For the next test, the target named is T3, GABPA (Homo sapiens, UniProt Q06546 1-454).
T3 sequence: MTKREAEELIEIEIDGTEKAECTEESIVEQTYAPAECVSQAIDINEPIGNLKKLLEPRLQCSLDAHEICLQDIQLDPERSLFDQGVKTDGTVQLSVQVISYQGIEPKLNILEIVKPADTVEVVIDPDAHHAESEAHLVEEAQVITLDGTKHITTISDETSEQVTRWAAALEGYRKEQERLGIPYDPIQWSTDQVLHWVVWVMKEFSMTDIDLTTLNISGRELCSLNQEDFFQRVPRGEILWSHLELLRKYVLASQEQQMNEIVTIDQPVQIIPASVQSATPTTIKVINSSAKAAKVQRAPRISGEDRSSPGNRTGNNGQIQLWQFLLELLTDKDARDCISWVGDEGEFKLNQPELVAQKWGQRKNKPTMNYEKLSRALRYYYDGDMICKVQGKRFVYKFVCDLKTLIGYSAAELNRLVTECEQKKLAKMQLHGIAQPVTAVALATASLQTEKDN
As to conditions: protein: recombinant; tags: N-terminal GST; dsDNA, one strand shown. Summed up:
as §1

For another test, the target named is ELF1 (Homo sapiens, UniProt P32519 1-619). As to conditions: protein: recombinant; tags: N-terminal GST; dsDNA, one strand shown. In outline:
as §1

The next test concerns the target T4, EHF (Homo sapiens, UniProt Q9NZC4 1-300).
T4 sequence: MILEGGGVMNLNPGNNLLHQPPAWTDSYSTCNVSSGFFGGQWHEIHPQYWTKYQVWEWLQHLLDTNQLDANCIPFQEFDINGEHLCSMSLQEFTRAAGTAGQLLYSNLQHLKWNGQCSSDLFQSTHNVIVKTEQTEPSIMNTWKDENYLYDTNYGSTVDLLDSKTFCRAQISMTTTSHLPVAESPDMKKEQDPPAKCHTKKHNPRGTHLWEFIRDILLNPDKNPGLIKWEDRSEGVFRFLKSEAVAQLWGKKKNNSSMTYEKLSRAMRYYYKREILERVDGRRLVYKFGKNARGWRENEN
To be noted: protein: recombinant; tags: N-terminal GST; dsDNA, one strand shown. In outline: as §1

For a further test, the target named is SPIB (Homo sapiens, UniProt Q01892 1-262). As to conditions: protein: recombinant; tags: N-terminal GST; dsDNA, one strand shown. Summed up: as §1
Chain of SPIB (Q01892 whole entry): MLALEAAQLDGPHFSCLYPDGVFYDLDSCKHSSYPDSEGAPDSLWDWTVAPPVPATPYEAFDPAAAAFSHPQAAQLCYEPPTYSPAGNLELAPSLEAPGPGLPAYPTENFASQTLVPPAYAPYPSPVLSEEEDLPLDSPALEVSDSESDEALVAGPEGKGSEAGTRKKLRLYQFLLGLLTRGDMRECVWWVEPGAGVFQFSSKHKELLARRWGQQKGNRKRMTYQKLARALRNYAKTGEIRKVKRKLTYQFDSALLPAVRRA
The target of another test is T5, ELK3 (Homo sapiens, UniProt P41970 1-407).
T5 sequence: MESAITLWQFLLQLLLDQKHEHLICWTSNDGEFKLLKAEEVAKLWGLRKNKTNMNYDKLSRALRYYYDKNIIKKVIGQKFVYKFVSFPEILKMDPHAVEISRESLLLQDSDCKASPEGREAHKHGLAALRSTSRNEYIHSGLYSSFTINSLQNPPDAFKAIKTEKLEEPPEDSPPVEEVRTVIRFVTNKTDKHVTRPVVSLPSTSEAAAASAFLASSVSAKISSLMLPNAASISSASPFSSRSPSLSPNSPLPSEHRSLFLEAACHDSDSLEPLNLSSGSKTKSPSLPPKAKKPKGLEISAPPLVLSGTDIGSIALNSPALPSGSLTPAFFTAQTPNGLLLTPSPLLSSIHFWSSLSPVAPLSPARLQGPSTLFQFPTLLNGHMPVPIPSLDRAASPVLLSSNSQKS
As to conditions: protein: recombinant; tags: N-terminal GST; dsDNA, one strand shown. In outline: as §1

The next test addresses T6, FEV (Homo sapiens, UniProt Q99581 1-238).
T6 sequence: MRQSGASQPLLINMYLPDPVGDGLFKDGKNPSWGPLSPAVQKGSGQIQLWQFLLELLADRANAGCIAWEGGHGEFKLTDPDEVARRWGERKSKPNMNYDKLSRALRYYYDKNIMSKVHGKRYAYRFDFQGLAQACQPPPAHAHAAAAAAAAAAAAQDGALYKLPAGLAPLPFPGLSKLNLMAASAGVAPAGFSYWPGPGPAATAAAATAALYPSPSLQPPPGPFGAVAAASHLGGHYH
As to conditions: protein: recombinant; tags: N-terminal GST; dsDNA, one strand shown. In outline:
as §1

In a further test the target is ETV5 (Homo sapiens, UniProt P41161 1-510). As to conditions: protein: recombinant; tags: N-terminal GST; dsDNA, one strand shown. In outline: as §1
Chain of ETV5 (P41161 whole entry): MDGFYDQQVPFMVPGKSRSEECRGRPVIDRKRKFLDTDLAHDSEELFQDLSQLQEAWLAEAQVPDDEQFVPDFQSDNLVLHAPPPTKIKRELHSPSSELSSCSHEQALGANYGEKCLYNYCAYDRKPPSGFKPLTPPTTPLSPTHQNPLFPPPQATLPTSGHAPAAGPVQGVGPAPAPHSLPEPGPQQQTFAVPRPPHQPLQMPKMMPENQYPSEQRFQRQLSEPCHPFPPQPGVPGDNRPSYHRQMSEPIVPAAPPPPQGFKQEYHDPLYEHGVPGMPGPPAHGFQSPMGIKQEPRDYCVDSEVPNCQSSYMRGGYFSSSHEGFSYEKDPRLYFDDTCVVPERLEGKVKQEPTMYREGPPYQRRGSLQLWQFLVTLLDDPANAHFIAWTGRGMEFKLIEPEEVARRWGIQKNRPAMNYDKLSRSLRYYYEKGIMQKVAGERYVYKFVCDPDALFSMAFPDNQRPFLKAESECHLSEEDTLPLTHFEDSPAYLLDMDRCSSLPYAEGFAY
The target in the next test is HSF1 (Homo sapiens, UniProt Q00613 1-529). As to conditions: protein: recombinant; tags: N-terminal GST; chain copies: 3; dsDNA, one strand shown. Summed up:
as §1

Another test addresses T7, SPIC (Homo sapiens, UniProt Q8N5J4 1-248).
T7 sequence: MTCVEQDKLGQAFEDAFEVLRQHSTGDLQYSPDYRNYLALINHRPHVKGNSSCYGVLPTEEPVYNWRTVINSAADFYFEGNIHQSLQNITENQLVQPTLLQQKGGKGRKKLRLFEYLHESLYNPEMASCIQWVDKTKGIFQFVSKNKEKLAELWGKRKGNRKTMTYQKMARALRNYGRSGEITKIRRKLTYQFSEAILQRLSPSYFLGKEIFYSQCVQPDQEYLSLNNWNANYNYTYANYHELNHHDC
To be noted: protein: recombinant; tags: N-terminal GST; dsDNA, one strand shown. Summed up:
as §1

Another test has as its target ELF4 (Homo sapiens, UniProt Q99607 1-663). As to conditions: protein: recombinant; tags: N-terminal GST; dsDNA, one strand shown. In outline: as §1
In the next test the target is ETV1 (Homo sapiens, UniProt P50549 1-477). To be noted: protein: recombinant; tags: N-terminal GST; dsDNA, one strand shown. Summed up: as §1
Chain of ETV1 (P50549 whole entry): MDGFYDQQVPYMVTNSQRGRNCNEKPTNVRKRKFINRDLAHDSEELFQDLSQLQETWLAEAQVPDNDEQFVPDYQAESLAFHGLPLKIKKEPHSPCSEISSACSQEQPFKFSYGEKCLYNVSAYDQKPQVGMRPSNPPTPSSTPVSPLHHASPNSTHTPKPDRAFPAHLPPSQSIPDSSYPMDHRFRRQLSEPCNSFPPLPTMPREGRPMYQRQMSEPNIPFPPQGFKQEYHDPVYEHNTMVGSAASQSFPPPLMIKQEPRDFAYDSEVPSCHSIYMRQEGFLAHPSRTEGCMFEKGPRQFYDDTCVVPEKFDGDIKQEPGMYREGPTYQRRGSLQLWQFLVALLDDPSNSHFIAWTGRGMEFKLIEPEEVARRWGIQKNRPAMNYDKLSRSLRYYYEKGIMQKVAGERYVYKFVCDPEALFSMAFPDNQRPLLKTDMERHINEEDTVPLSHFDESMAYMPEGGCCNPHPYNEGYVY
The next test deals with T8, ERG (Homo sapiens, UniProt P11308 1-479).
T8 sequence: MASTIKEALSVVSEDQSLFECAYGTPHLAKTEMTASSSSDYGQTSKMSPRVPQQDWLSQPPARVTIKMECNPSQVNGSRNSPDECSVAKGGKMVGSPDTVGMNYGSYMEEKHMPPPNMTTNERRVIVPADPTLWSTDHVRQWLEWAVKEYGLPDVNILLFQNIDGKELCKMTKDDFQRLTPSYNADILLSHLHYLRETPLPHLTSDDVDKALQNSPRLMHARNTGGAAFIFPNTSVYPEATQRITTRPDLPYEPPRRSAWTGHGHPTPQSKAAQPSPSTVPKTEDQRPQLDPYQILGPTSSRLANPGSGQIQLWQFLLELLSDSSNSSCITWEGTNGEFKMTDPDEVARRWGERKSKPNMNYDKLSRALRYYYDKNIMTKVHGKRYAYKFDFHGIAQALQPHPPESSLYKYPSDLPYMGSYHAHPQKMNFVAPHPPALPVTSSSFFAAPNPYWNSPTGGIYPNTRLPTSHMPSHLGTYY
To be noted: protein: recombinant; tags: N-terminal GST; dsDNA, one strand shown. Summed up:
as §1

The next test addresses T9, ETV2 (Homo sapiens, UniProt O00321 1-342).
T9 sequence: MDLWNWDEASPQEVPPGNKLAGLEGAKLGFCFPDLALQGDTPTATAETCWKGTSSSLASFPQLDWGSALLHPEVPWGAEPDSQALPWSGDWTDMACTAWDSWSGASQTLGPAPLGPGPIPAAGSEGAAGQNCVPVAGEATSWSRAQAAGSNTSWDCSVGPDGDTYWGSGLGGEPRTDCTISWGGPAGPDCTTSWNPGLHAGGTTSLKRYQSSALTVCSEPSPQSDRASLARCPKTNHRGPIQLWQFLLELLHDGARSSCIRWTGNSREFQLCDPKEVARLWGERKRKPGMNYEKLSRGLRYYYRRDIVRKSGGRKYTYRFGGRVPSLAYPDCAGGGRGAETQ
To be noted: protein: recombinant; tags: N-terminal GST; dsDNA, one strand shown. In outline: as §1

For another test, the target named is T10, ELF3 (Homo sapiens, UniProt P78545 1-371).
T10 sequence: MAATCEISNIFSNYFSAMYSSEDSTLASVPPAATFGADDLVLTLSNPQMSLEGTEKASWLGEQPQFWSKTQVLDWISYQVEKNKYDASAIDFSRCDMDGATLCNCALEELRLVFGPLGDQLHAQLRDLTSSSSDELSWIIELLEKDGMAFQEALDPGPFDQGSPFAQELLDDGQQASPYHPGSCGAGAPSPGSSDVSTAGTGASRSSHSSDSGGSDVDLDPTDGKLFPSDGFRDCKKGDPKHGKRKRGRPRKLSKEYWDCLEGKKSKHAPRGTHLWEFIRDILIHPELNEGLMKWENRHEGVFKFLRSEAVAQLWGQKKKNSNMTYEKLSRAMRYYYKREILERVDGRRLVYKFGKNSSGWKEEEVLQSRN
To be noted: protein: recombinant; tags: N-terminal GST; dsDNA, one strand shown. Summed up:
as §1

The target of another test is CRX (Homo sapiens, UniProt O43186 1-299). To be noted: protein: recombinant; tags: N-terminal GST; dsDNA, one strand shown. Summed up: as §1
Chain of CRX (O43186 whole entry): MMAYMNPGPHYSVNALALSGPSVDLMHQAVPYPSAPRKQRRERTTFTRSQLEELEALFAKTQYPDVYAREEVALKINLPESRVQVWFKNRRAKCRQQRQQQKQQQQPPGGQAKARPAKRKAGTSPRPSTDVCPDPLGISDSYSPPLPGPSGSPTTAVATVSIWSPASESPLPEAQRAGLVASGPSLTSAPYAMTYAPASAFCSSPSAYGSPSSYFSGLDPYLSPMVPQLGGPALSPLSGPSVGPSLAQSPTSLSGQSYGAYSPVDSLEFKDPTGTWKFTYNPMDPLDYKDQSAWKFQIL

Chain of ELF4 (Q99607 whole entry): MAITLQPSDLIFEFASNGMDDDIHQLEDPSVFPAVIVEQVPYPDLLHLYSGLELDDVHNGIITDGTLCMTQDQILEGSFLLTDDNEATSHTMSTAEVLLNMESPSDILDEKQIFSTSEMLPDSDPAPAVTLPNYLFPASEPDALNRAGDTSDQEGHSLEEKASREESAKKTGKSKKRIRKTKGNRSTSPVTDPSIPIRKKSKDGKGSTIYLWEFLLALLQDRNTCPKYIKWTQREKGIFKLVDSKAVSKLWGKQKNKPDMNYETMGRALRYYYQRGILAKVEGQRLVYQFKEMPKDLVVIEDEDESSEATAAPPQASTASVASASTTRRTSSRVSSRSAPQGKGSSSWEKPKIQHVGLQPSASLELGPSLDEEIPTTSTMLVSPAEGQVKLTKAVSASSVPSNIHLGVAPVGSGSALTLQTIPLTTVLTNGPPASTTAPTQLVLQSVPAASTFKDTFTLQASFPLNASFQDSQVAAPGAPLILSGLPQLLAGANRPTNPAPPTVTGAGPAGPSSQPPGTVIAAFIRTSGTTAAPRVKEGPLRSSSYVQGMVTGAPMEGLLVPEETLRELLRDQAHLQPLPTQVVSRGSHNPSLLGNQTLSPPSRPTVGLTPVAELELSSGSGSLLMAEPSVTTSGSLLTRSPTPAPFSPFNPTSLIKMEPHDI
Chain of ELF1 (P32519 whole entry): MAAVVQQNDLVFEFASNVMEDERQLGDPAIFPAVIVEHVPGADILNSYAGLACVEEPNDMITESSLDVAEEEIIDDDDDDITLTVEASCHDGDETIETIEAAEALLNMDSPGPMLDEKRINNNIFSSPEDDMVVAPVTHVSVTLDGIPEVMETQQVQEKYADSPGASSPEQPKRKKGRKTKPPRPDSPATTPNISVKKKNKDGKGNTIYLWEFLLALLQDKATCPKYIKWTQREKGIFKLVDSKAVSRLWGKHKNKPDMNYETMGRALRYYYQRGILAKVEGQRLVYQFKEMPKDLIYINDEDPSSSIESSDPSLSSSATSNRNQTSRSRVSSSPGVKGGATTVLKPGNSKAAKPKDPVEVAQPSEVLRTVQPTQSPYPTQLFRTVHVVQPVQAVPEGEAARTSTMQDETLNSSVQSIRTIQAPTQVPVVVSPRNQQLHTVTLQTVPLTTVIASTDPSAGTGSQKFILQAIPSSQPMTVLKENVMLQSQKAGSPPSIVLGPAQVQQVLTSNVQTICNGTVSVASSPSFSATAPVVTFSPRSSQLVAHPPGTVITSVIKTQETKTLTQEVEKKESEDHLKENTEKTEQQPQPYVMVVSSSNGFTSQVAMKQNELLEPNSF
Chain of HSF1 (Q00613 whole entry): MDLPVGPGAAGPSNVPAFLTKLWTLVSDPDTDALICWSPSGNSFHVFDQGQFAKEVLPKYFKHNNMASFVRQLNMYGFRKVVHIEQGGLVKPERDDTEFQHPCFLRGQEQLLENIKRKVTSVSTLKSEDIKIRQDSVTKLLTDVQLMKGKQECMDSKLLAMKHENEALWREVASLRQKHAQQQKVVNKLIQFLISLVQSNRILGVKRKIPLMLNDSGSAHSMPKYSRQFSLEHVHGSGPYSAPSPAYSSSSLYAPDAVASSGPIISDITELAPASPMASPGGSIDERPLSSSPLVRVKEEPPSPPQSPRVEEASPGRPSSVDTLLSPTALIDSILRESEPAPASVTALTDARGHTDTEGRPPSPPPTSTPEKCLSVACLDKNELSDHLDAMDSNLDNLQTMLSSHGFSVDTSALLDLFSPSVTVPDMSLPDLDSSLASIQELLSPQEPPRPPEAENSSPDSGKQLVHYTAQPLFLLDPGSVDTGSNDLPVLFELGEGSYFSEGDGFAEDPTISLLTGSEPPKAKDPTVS

As for CTCGTG, the binding signal was 1.19 fold enrichment (6-mer frequency, TF over GST control) in the test with FLI1; 1.09 fold enrichment (6-mer frequency, TF over GST control) in the test with ELK1; 1.28 fold enrichment (6-mer frequency, TF over GST control) with GABPA; 1.16 fold enrichment (6-mer frequency, TF over GST control) in the test with ELF1; 1.07 fold enrichment (6-mer frequency, TF over GST control) in the test with EHF; 1.05 fold enrichment (6-mer frequency, TF over GST control) with SPIB. The binding signal is 1.11 fold enrichment (6-mer frequency, TF over GST control) in the test with ELK3; 1.05 fold enrichment (6-mer frequency, TF over GST control) with FEV; 1.03 fold enrichment (6-mer frequency, TF over GST control) in the test with ETV5; 1.18 fold enrichment (6-mer frequency, TF over GST control) with HSF1; 1.03 fold enrichment (6-mer frequency, TF over GST control) in the test with SPIC; 1.21 fold enrichment (6-mer frequency, TF over GST control) in the test with ELF4. Besides, the binding signal with ETV1 was 1.18 fold enrichment (6-mer frequency, TF over GST control).

On to ACGATC, for which the binding signal is 1.05 fold enrichment (6-mer frequency, TF over GST control) with FLI1; 1.17 fold enrichment (6-mer frequency, TF over GST control) with GABPA; 1.03 fold enrichment (6-mer frequency, TF over GST control) with ERG; 1.09 fold enrichment (6-mer frequency, TF over GST control) in the test with ELF1; 1.08 fold enrichment (6-mer frequency, TF over GST control) with SPIB; 1.1 fold enrichment (6-mer frequency, TF over GST control) with ELK3. Further, the binding signal in the test with FEV is 1.07 fold enrichment (6-mer frequency, TF over GST control); in the test with ETV5, 1.06 fold enrichment (6-mer frequency, TF over GST control); with HSF1 it was 1.15 fold enrichment (6-mer frequency, TF over GST control); with SPIC, 1.02 fold enrichment (6-mer frequency, TF over GST control); with ELF4 it was 1.08 fold enrichment (6-mer frequency, TF over GST control); with ETV2, 1.09 fold enrichment (6-mer frequency, TF over GST control). The binding signal was 1.04 fold enrichment (6-mer frequency, TF over GST control) with ELF3; 1.14 fold enrichment (6-mer frequency, TF over GST control) in the test with CRX; 1.05 fold enrichment (6-mer frequency, TF over GST control) with ETV1.
